# Source: the supplement of paper PMC6992640
# Test system: UCD52 (cells of a triple-negative basal-like breast cancer xenograft)
# Test: cell viability of combination (% of vehicle); higher = less cytotoxic
# Conditions: 1 µM; 72 h; partner dose: 10 nM
# Experimental: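 PDX cells were treated for 72 h with each drug at 1 µM plus carfilzomib (10 nM; 100 nM for WHIM2). Luciferase viability is expressed as percent of vehicle.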
row,SMILES,cell viability of combination
1,Cc1ccc(C(=O)N(CCCN)C(c2nc3cc(Cl)ccc3c(=O)n2Cc2ccccc2)C(C)C)cc1 (configuration not stated) + CC(C)C[C@H](NC(=O)[C@H](CCc1ccccc1)NC(=O)CN1CCOCC1)C(=O)N[C@@H](Cc1ccccc1)C(=O)N[C@@H](CC(C)C)C(=O)[C@@]1(C)CO1 [Carfilzomib],42.9
2,Cc1cn(-c2cc(NC(=O)c3ccc(C)c(Nc4nccc(-c5cccnc5)n4)c3)cc(C(F)(F)F)c2)cn1 [Nilotinib(AMN-107)] + CC(C)C[C@H](NC(=O)[C@H](CCc1ccccc1)NC(=O)CN1CCOCC1)C(=O)N[C@@H](Cc1ccccc1)C(=O)N[C@@H](CC(C)C)C(=O)[C@@]1(C)CO1 [Carfilzomib],45.7
3,[O-]n1ccccc1=S.[O-]n1ccccc1=S.[Zn+2] [Zinc Pyrithione] + CC(C)C[C@H](NC(=O)[C@H](CCc1ccccc1)NC(=O)CN1CCOCC1)C(=O)N[C@@H](Cc1ccccc1)C(=O)N[C@@H](CC(C)C)C(=O)[C@@]1(C)CO1 [Carfilzomib],42.8
4,CC(CCC(=O)O)C1CCC2C3CCC4CC(O)CCC4(C)C3CCC12C (configuration not stated) [Lithocholic Acid] + CC(C)C[C@H](NC(=O)[C@H](CCc1ccccc1)NC(=O)CN1CCOCC1)C(=O)N[C@@H](Cc1ccccc1)C(=O)N[C@@H](CC(C)C)C(=O)[C@@]1(C)CO1 [Carfilzomib],60.5
5,CN1CCC(COc2cnc(-c3cccc(Cn4nc(-c5cccc(C#N)c5)ccc4=O)c3)nc2)CC1 + CC(C)C[C@H](NC(=O)[C@H](CCc1ccccc1)NC(=O)CN1CCOCC1)C(=O)N[C@@H](Cc1ccccc1)C(=O)N[C@@H](CC(C)C)C(=O)[C@@]1(C)CO1 [Carfilzomib],57
6,CNCCCC12CCC(c3ccccc31)c1ccccc12.Cl [Maprotiline HCl] + CC(C)C[C@H](NC(=O)[C@H](CCc1ccccc1)NC(=O)CN1CCOCC1)C(=O)N[C@@H](Cc1ccccc1)C(=O)N[C@@H](CC(C)C)C(=O)[C@@]1(C)CO1 [Carfilzomib],55.5
7,C#Cc1cccc(Nc2ncnc3cc(OCCOC)c(OCCOC)cc23)c1.Cl [Erlotinib Hydrochloride] + CC(C)C[C@H](NC(=O)[C@H](CCc1ccccc1)NC(=O)CN1CCOCC1)C(=O)N[C@@H](Cc1ccccc1)C(=O)N[C@@H](CC(C)C)C(=O)[C@@]1(C)CO1 [Carfilzomib],57.4
8,CCOc1cc2ncc(C#N)c(Nc3ccc(OCc4ccccn4)c(Cl)c3)c2cc1NC(=O)C=CCN(C)C [Neratinib (HKI-272)] + CC(C)C[C@H](NC(=O)[C@H](CCc1ccccc1)NC(=O)CN1CCOCC1)C(=O)N[C@@H](Cc1ccccc1)C(=O)N[C@@H](CC(C)C)C(=O)[C@@]1(C)CO1 [Carfilzomib],48.7
9,Cc1cc(Nc2ncc(Cl)c(Nc3ccccc3S(=O)(=O)C(C)C)n2)c(OC(C)C)cc1C1CCNCC1 + CC(C)C[C@H](NC(=O)[C@H](CCc1ccccc1)NC(=O)CN1CCOCC1)C(=O)N[C@@H](Cc1ccccc1)C(=O)N[C@@H](CC(C)C)C(=O)[C@@]1(C)CO1 [Carfilzomib],31.4
10,CCCCc1oc2ccc(NS(C)(=O)=O)cc2c1C(=O)c1ccc(OCCCN(CCCC)CCCC)cc1 [Dronedarone] + CC(C)C[C@H](NC(=O)[C@H](CCc1ccccc1)NC(=O)CN1CCOCC1)C(=O)N[C@@H](Cc1ccccc1)C(=O)N[C@@H](CC(C)C)C(=O)[C@@]1(C)CO1 [Carfilzomib],59.3
11,Clc1ccc(C(Cn2ccnc2)OCc2ccsc2Cl)c(Cl)c1 (configuration not stated) [Tioconazole] + CC(C)C[C@H](NC(=O)[C@H](CCc1ccccc1)NC(=O)CN1CCOCC1)C(=O)N[C@@H](Cc1ccccc1)C(=O)N[C@@H](CC(C)C)C(=O)[C@@]1(C)CO1 [Carfilzomib],62.5
12,CCCCCCCCc1ccc(CCC(N)(CO)CO)cc1.Cl [Fingolimod (FTY720)] + CC(C)C[C@H](NC(=O)[C@H](CCc1ccccc1)NC(=O)CN1CCOCC1)C(=O)N[C@@H](Cc1ccccc1)C(=O)N[C@@H](CC(C)C)C(=O)[C@@]1(C)CO1 [Carfilzomib],61.5
